In PubChem BioAssay (Tox21):
Inconclusive results are not listed. Entries that show only a call come without a potency. Some structures have more than one record in an assay (separate samples or runs), and their calls can disagree. Calls of active or inactive are those of the source. Unless noted, the call rests on the fitted dose curve; in most records, active means well fitted curve in the direction sought with a large enough effect in the repeat runs; inconclusive means weak or mixed curves; inactive means no such curve, though single readings can be large; an effect the other way counts as inactive or inconclusive.

What was measured:
[1] = qHTS assay to identify small molecule agonists of the vitamin D receptor (VDR) signaling pathway - cell viability counter screen (AID 743224); further: series mostly up to about 63 µM; nearly all actives have a fitted effect of over 50% in size
Summary of the method: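 Cytotoxicity counter screen: VDR-bla cells, 16 h compound exposure at 37C, 5% CO2; CellTiter-Glo luminescence, 30 min RT, same wells as bla read.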

[2] = qHTS assay to identify small molecule antagonists of the vitamin D receptor (VDR) signaling pathway - cell viability counter screen (AID 743225); further: nearly all actives have a fitted effect of over 50% in size; further: potency means the concentration at half of the fitted maximal effect
Summary of the method: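 Compounds were pinned onto VDR-bla HEK 293T cells together with 1-alpha,25-dihydroxyvitamin D3 at 3 nM final. After 16 h at 37C and 5% CO2 plus the reporter readout, cell viability was measured by CellTiter-Glo luminescence (30 min, room temperature).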

[3] = qHTS assay to identify small molecule agonists of the NFkB signaling pathway - cell viability counter screen (AID 1159515; calls by dose curve; further: series mostly up to about 61 µM; nearly all actives have a fitted effect of over 55% in size)
Summary of the method: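 ME-180 NFkB-bla cells, 2,000/well; overnight attach; compound 5 hr, 37 C/5% CO2; LiveBLAzer substrate 1.5 hr RT; then CellTiter-Glo in same wells, 30 min RT, luminescence read.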

[4] = qHTS assay to identify small molecule agonists of the endoplasmic reticulum stress response signaling pathway (AID 1159516; active means well fitted activation curve with a large enough effect in the signal ratio in the repeat runs, not every such curve was filed as active; the % refers to the signal ratio)
Summary of the method: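 HeLa ESRE-bla reporter line; cpd 5 h, 37 C/5% CO2; LiveBLAzer B/G FRET substrate 2 h RT; ex 405, em 460/530 nm.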

[5] = qHTS assay to identify small molecule agonists of the endoplasmic reticulum stress response signaling pathway - cell viability counter screen (AID 1159517; calls by dose curve;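 further: HeLa cells carrying an ER stress response element beta-lactamase reporter; series mostly up to about 61 µM; nearly all actives have a fitted effect of over 50% in size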)
Summary of the method: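 Steps: seed 1,500 ESRE-bla HeLa cells per well; incubate overnight at 37 C, 5% CO2; add compounds in DMSO for 5 hr; run FRET substrate 2 hr RT; add CellTiter-Glo, wait 30 min, read luminescence.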

[6] = molecular target: Nuclear receptor ROR-gamma (Homo sapiens) (UniProt P51449); test: qHTS assay to identify small molecule antagonists of the retinoid-related orphan receptor gamma (ROR-gamma) signaling pathway (AID 1159521; further: nearly all actives have a fitted effect of over 50% in size; further: potency means the concentration at half of the fitted maximal effect)
Summary of the method: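 Test compounds were applied to Tet-on RORγ CHO cells 2 h ahead of doxycycline hyclate (1 uM final). Luciferase reporter activity was quantified by luminescence after 16 h at 37 C and 5% CO2.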

[7] = qHTS assay to identify small molecule agonists of the AP-1 signaling pathway - cell viability counter screen (AID 1159525; calls by dose curve; further: nearly all actives have a fitted effect of over 55% in size; further: potency means the concentration at half of the fitted maximal effect)
Summary of the method: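 Same-well cytotoxicity counter screen of the Tox21 10K library in ME-180 cells. The readout is ATP-dependent luminescence after 5 h compound treatment. Data are normalised to DMSO and tetra n-octyl ammonium bromide controls.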

[8] = qHTS assay to identify small molecule agonists of the AP-1 signaling pathway (AID 1159526; calls by dose curve)
[9] = molecular target: Retinoic acid receptor RXR-alpha (Homo sapiens) (UniProt P19793); test: qHTS assay to identify small molecule agonists of the RXR signaling pathway (AID 1159527; calls by dose curve; further: nearly all actives have a fitted effect of over 35% in size)
Summary of the method: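 Using 9-cis retinoic acid as the reference agonist, chemicals were tested in HEK 293T cells […] for 16 hr; substrate loading lasted 2 hr at room temperature.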

[10] = qHTS assay to identify small molecule agonists of the RXR signaling pathway - cell viability counter screen (AID 1159529); further: nearly all actives have a fitted effect of over 50% in size; further: potency means the concentration at half of the fitted maximal effect
Summary of the method: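 Compounds dissolved in DMSO were pinned onto HEK 293T cells carrying a beta-lactamase reporter under RXR-alpha control and incubated 16 hr. Cytotoxicity was then quantified by CellTiter-Glo luminescence.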

[11] = qHTS assay to identify small molecule antagonists of the retinoid acid receptor (RAR) signaling pathway - cell viability counter screen (AID 1159551); further: nearly all actives have a fitted effect of over 35% in size
Summary of the method: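 C3RL4 RARE-luciferase line; cpds + retinol 1 uM final, 6 h, 37 C/5% CO2; CellTiter-Glo ATP luminescence, 30 min RT.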

[12] = qHTS assay to identify small molecule antagonists of the retinoic acid receptor (RAR) signaling pathway (AID 1159552; further: nearly all actives have a fitted effect of over 50% in size)
Summary of the method: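 Test chemicals and DMSO controls were pin-transferred onto C3RL4 cells a day after seeding; retinol (1 uM final) followed at once. Luminescent reporter output was quantified after 6 hr of co-incubation and 30 min with detection reagent.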

[13] = qHTS assay to identify small molecule agonists of the retinoic acid receptor (RAR) signaling pathway (AID 1159553); further: potency means the concentration at half of the fitted maximal effect
Summary of the method: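 RARE-luc C3RL4 cells; overnight attachment 37 C/5% CO2; compound (DMSO) 6 hr; luciferase reagent, 30 min RT; luminescence read-out.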

[14] = qHTS assay to identify small molecule antagonists of the retinoid-related orphan receptor gamma (ROR-gamma) signaling pathway - cell viability counter screen (AID 1159520); further: nearly all actives have a fitted effect of over 50% in size
Summary of the method: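 Tet-on ROR gamma CHO cells were given compounds for 2 hr, then doxycycline hyclate at 1 uM final, and incubated 16 hr at 37 C. Viability was measured as ATP content by CellTiter-Glo luminescence.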

[15] = qHTS assay to identify small molecule antagonists of the estrogen related receptor (ERR) signaling pathway - cell viability counter screen (AID 1224818); further: series mostly up to about 46 µM
Summary of the method: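 Fluorescence from CellTiter-Fluor, read 30 min after reagent addition at 37 C, measured viability of ERR cells exposed to compounds for 17.5 h. Cells had settled 6 h before dosing.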

[16] = qHTS assay to identify small molecule antagonists of the estrogen related receptor (ERR) signaling pathway (AID 1224819)
Summary of the method: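 Luminescence readout (One-Glo, 30 min, RT) of ERR cell line after 18 h compound exposure at 37 C; cells seeded 2,000/well, pre-incubated 6 h, compounds pinned from DMSO stocks.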

[17] = qHTS assay to identify small molecule agonists of the estrogen related receptor (ERR) signaling pathway (AID 1224820)
Summary of the method: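 Luminescence readout (One-Glo, 30 min RT) from NTP-supplied ERR cell line exposed to compounds for 18 h at 37 C. Cells seeded 2,000 per well and pre-incubated 6 h before pin-tool compound transfer.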

[18] = tested on: estrogen-related receptor alpha (ERRalpha) with PGC-1alpha coactivator, human; test: qHTS assay to identify small molecule antagonists of the estrogen related receptor signaling pathway with the pleiotropic PPARgamma coactivator (PGC) (AID 1224821; calls by dose curve)
Summary of the method: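 PGC/ERR reporter cells; 6 h pre-incubation 37 C/5% CO2; pin-tool compound in DMSO, 18 h 37 C; One-Glo added, 30 min RT; luminescence read. qHTS antagonist mode.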

[19] = qHTS assay to identify small molecule antagonists of the estrogen related receptor signaling pathway with the pleiotropic PPARgamma coactivator (PGC) cell viability counter screen (AID 1224822; further: series mostly up to about 46 µM)
Summary of the method: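 Fluorescence read-out of CellTiter-Fluor after 30 min at 37 C; PGC/ERR cells, 2,000 per well, had been exposed to DMSO-dissolved compounds for 17.5 h following a 6 h pre-incubation.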

[20] = qHTS assay to identify small molecule agonists of the estrogen related receptor signaling pathway with the pleiotropic PPARgamma coactivator (PGC) (AID 1224823)
Summary of the method: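 Luminescence readout (One-Glo, 30 min RT) from PGC/ERR cell line treated 18 h at 37 C with pin-tool-delivered DMSO compound solutions; cells plated 6 h before dosing. Quantitative HTS format.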

Chain of Retinoic acid receptor RXR-alpha (Homo sapiens) (P19793 whole entry, looked up): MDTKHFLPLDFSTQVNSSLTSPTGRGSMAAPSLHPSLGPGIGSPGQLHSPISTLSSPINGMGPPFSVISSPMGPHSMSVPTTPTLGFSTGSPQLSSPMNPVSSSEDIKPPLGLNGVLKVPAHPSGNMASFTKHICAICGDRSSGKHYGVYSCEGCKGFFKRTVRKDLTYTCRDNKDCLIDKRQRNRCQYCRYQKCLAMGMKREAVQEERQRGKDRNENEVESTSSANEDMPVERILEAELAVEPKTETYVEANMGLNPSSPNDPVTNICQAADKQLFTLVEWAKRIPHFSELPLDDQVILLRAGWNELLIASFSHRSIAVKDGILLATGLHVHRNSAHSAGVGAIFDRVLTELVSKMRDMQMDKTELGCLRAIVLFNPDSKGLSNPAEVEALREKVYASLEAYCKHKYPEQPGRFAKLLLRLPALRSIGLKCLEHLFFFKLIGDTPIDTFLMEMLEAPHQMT

| Structure (SMILES) | Potency [1] | Potency [2] | Potency [3] | outcome [4] | Potency [5] | Potency [6] | Potency [7] | Potency [8] | Potency [9] | Potency [10] | Potency [11] | Potency [12] | Potency [13] | Potency [14] | Potency [15] | Potency [16] | outcome [17] | Potency [18] | Potency [19] | outcome [20] |
| --- | --- | --- | --- | --- | --- | --- | --- | --- | --- | --- | --- | --- | --- | --- | --- | --- | --- | --- | --- | --- |
| O=C(O)c1cccc(C(=O)O)c1 | inactive | inactive | inactive | inactive | inactive | inactive | inactive | inactive | inactive | inactive | inactive | inactive | inactive | – | – | – | – | – | – | – |
| CCc1ccc(C(c2ccc(CC)cc2)C(Cl)Cl)cc1 | inactive | inactive | inactive | inactive | inactive | inactive | inactive | inactive | – | 35.2 µM (active) | inactive | inactive | inactive | – | – | – | – | – | – | – |
| Nc1ccc(O)cc1 | inactive | inactive | inactive | inactive | inactive | 31.8 µM (active) and inactive | 32.1 µM (active) and inactive | inactive | inactive | inactive | inactive | inactive | 20.1 µM (active) | – | – | – | – | – | – | – |
| CCn1c2ccccc2c2cc(N)ccc21 | inactive | inactive | inactive | – | inactive | 19.1 µM (active) | inactive | inactive | – | – | inactive | – | – | inactive | – | – | – | – | – | – |
| NC(N)=NC(=O)Cc1c(Cl)cccc1Cl | inactive | – | inactive | inactive | inactive | inactive | inactive | inactive | – | inactive | inactive | inactive | inactive | – | inactive | inactive | inactive | inactive | inactive | inactive |
| CC(C)(C)c1ccccc1 | inactive | inactive | inactive | inactive | inactive | inactive | inactive | inactive | inactive | inactive | inactive | inactive | inactive | – | – | – | – | – | – | – |
| C#CC(C)(CC)OC(=O)c1ccccc1C(=O)O (centres undefined) | inactive | inactive | inactive | inactive | inactive | inactive | inactive | inactive | – | inactive | inactive | inactive | inactive | – | – | – | – | – | – | – |
| Clc1ccc2c(c1)C(N1CCNCC1)=Nc1ccccc1O2 | – | 49 µM (active) and inactive | inactive | – | inactive | inactive | inactive | – | inactive | inactive | inactive | – | – | inactive | inactive | – | – | – | – | – |
